DAX1 inh-1 – DAX1 (NR0B1) inhibitors, primary screen, cell-based, HEK293, Gal4-DAX1, luciferase luminescence | HEK293 Gal4-DAX1 luciferase reporter | inhibition, % at 6.75 µM | hit rate 0.99% among 340,000 | AID 504766, 2011;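 active = inhibition above the mean over all tested compounds plus 3 SD, cut at about 4.2% in these data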;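 also: 0% = DAX1-transfected cells with DMSO and 100% = empty-vector control cells with DMSO; inhibition shows as a rise in luminescence from relieved DAX1 repression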
DAX1 inh-2 – DAX1 (NR0B1) inhibitors on StAR promoter, primary screen, cell-based, luminescence, SF-1 (NR5A1), full-length DAX-1; inhibition, % at 6.8 µM; HEK293T StAR-luciferase reporter, SF-1/DAX-1 repression relief; AID 652010, 2013; hit rate 1.1% among 370,000;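 active = inhibition above the mean over all tested compounds plus 3 SD, cut at about 3.6% in these data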;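 also: 0% = DAX-1 cells with DMSO and 100% = cells lacking DAX-1 with DMSO; higher inhibition means more luminescence from relief of DAX-1 repression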
hcDAF12 agonist – H. contortus DAF-12 nuclear receptor activators, primary screen, cell-based, luminescence, HEK293, lit1-tk-luc reporter. HEK293 hcDAF-12 lit1-tk-luc reporter; 0% DMSO, 100% Δ7-dafachronic acid. activation, % at 6.8 µM. hit rate 1.4% among 370,000;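 active = activation above the mean of all tested compounds plus 3 SD, cut at about 5.5% in these data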;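 also: 100% = response to 3 µM Δ7-dafachronic acid high control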
hgDAF12 agonist – H. glycines DAF-12 receptor agonists, primary screen, cell-based, luminescence, HEK293, GAL4 fusion, UAS-luciferase | Nuclear hormone receptor DAF-12 (Heterodera glycines), GAL4 fusion | HEK293 GAL4-hgDAF12 UAS-luciferase reporter, agonist luminescence; normalized to butyrate control | activation, % at 6.8 µM | hit rate 1.8% among 370,000 | AID 687014, 2013;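 active = activation above a cutoff set at the mean of all screened compounds plus 3 SD, cut at about 10% in these data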;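 also: 0% = DMSO wells and 100% = sodium butyrate wells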
ssDAF-12 act – S. stercoralis DAF-12 nuclear receptor activators, primary screen, cell-based, luminescence, HEK293, GRIP1 co-expression, lit1-tk-luc; Nuclear hormone receptor DAF-12 (Strongyloides stercoralis); HEK293 ssDAF-12/GRIP1 lit1-tk-luc reporter; % of 3 µM dafachronic acid response; activation, % at 6.8 µM; hit rate 1% among 370,000;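 active = activation above the mean over all tested compounds plus 3 SD, cut at about 0.9% in these data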;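 also: 0% = DMSO-only wells and 100% = 3 µM delta7-dafachronic acid wells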
LXRb hcDAF ctr – LXR agonists, Gal4 luciferase reporter, confirmation, counter-screen for hcDAF-12 agonist project, cell-based, luminescence, HEK293, H. contortus campaign. 3,400 tested, under 10 active. activation, % at 6.8 µM. AID 743027, 2013. shares compounds with hcDAF12 agonist. HEK293 Gal4-LXR tk-luc reporter, 24 h; normalized: DMSO 0%, positive control 100%;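 active = mean percent activation of the reporter above a cutoff set as the average over tested compounds plus their standard deviation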
Target sequence (P55055 whole entry, looked up, the tested form may be a part): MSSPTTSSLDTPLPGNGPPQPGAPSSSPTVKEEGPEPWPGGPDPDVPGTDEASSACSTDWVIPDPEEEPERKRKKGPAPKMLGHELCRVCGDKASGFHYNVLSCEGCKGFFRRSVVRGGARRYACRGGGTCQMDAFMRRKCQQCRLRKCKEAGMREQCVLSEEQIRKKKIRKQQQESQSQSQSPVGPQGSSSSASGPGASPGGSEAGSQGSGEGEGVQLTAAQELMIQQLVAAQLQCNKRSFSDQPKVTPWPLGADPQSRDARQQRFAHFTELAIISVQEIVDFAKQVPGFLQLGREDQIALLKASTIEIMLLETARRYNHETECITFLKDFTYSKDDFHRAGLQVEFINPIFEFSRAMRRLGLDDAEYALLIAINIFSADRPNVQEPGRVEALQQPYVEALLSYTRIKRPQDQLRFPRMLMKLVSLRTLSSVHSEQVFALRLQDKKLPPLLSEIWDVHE
hcDAF12 conf – H. contortus DAF-12 receptor agonists, confirmation, cell-based, luminescence, HEK293, lit1-tk-luc, triplicate; shares compounds with hcDAF12 agonist; HEK293 hcDAF-12 lit1-tk-luc reporter; % of Δ7-dafachronic acid response; activation, % at 6.8 µM; hit rate 61% among 3,400; AID 743032, 2013;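 active = mean activation across triplicate tests above the threshold derived from the earlier primary screen, cut at about 5.5% in these data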;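 also: 0% = DMSO only wells and 100% = 3 µM Δ7-dafachronic acid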
An asterisk follows results filed as active. Shown are actives, neighbours in structure and some others; about 4.1% of the full set was active somewhere.

For Fc1ccc(-c2ccc3c(n2)CCCN3Cc2ccccc2C(F)(F)F)cc1 the results were DAX1 inh-2 1, hcDAF12 agonist 1, hgDAF12 agonist 3 and ssDAF-12 act -1.
CC(=O)C(C(c1ccccc1)N1CCOCC1)N1CCOCC1 (configuration not stated) was read as DAX1 inh-1 0, DAX1 inh-2 0, hcDAF12 agonist 0, hgDAF12 agonist -3 and ssDAF-12 act -1.
Screening C=CCN(C(=O)[C@@H](C)[C@@H](O)c1ccc(C(C)=O)cc1)c1ccccc1 returned DAX1 inh-2 0, hcDAF12 agonist -3, hgDAF12 agonist -1 and ssDAF-12 act -1.
`CN1CCC(=NNC(=O)c2cc(-c3ccc(Cl)cc3)n[nH]2)CC1` gave DAX1 inh-1 1, DAX1 inh-2 1, hcDAF12 agonist -1, hgDAF12 agonist 8 and ssDAF-12 act -2.
Cc1onc(C(=O)N2CCOCC2)c1[N+](=O)[O-] was read as DAX1 inh-1 2, DAX1 inh-2 -1, hcDAF12 agonist 7.2*, hgDAF12 agonist -5, ssDAF-12 act -1, LXRb hcDAF ctr 0 and hcDAF12 conf 1.
For COc1cc(N=Nc2cccc(S(N)(=O)=O)c2)c2ccccc2c1N the results were DAX1 inh-1 3, DAX1 inh-2 0, hcDAF12 agonist 9.2*, hgDAF12 agonist -2, ssDAF-12 act 0, LXRb hcDAF ctr 0 and hcDAF12 conf 3.
COc1ccc(Cc2c(-c3cccc(Cl)c3)nc3cc(C)c(Br)c(C)n23)c(C)c1 was read as DAX1 inh-2 0, hcDAF12 agonist 6.9*, hgDAF12 agonist 4, ssDAF-12 act 2.0*, LXRb hcDAF ctr 0 and hcDAF12 conf 5.
For O=C1/C(=C/Nc2cccc([N+](=O)[O-])c2)CCc2ccccc21 the results were DAX1 inh-1 4, DAX1 inh-2 2, hcDAF12 agonist 8.1*, hgDAF12 agonist 16*, ssDAF-12 act 0, LXRb hcDAF ctr 1 and hcDAF12 conf 5.8*.
Cc1cccc(/C=N/c2sc3c(c2C#N)CCN(Cc2ccccc2)C3)c1O was read as DAX1 inh-1 3, DAX1 inh-2 0, hcDAF12 agonist 14*, hgDAF12 agonist 0, ssDAF-12 act 1, LXRb hcDAF ctr 0 and hcDAF12 conf 6.7*.
For COC(=O)c1cc2c(s1)-c1ccccc1OC2 the results were DAX1 inh-1 1, DAX1 inh-2 1, hcDAF12 agonist 8.9*, hgDAF12 agonist 4, ssDAF-12 act 0, LXRb hcDAF ctr 0 and hcDAF12 conf 3.
For Cc1cc(C)c(NC(=O)CSc2nnc(CN3CCOCC3)n2C)c(C)c1 the results were DAX1 inh-1 0, DAX1 inh-2 0, hcDAF12 agonist -1, hgDAF12 agonist -1 and ssDAF-12 act -1.
`O=C(c1ccc(-c2ccc([N+](=O)[O-])cc2)o1)N1CCCCC1` gave DAX1 inh-1 4, DAX1 inh-2 2, hcDAF12 agonist 8.4*, hgDAF12 agonist 17*, ssDAF-12 act -1, LXRb hcDAF ctr 1 and hcDAF12 conf 5.
For COc1cccc(NC(=O)Cc2ccccc2)c1 the results were DAX1 inh-1 2, DAX1 inh-2 1, hcDAF12 agonist 4, hgDAF12 agonist 8 and ssDAF-12 act 0.
COc1ccc(CN2C(=O)c3ccccc3C2c2nnnn2-c2ccc3c(c2)OCCO3)cc1 (configuration not stated) was read as DAX1 inh-2 -1, hcDAF12 agonist -3, hgDAF12 agonist -3 and ssDAF-12 act -1.
`Cc1ccc(C(=O)Nc2nc3ccccc3n2CCN2CCCC2)cc1` gave DAX1 inh-1 1, DAX1 inh-2 4.3*, hcDAF12 agonist 9.1*, hgDAF12 agonist 14*, ssDAF-12 act 2.7*, LXRb hcDAF ctr 1 and hcDAF12 conf 8.5*.
`O=C1CCC2(CC1)NC(=O)N(c1ccccc1)N2` gave DAX1 inh-1 0, DAX1 inh-2 0, hcDAF12 agonist 6.5*, hgDAF12 agonist 8, ssDAF-12 act 1.1*, LXRb hcDAF ctr 0 and hcDAF12 conf 0.
For O=C(O)CC/C(=C\c1cc([N+](=O)[O-])ccc1Cl)c1nc2ccccc2s1 the results were DAX1 inh-1 -1, DAX1 inh-2 0, hcDAF12 agonist 8.8*, hgDAF12 agonist 4, ssDAF-12 act 0, LXRb hcDAF ctr 0 and hcDAF12 conf 7.9*.
Screening O=c1c2cc(F)ccc2[nH]c(=S)n1CCCN1CCOCC1 returned DAX1 inh-1 4, DAX1 inh-2 0, hcDAF12 agonist 11*, hgDAF12 agonist -2, ssDAF-12 act -2, LXRb hcDAF ctr 0 and hcDAF12 conf -1.
Nc1c(C(=O)c2ccccc2)oc2ccc(Br)cc12 was read as DAX1 inh-1 5.7*, DAX1 inh-2 4.3*, hcDAF12 agonist 9.9*, hgDAF12 agonist 13*, ssDAF-12 act 1.3*, LXRb hcDAF ctr 1 and hcDAF12 conf 8.3*.
Cc1ccc(NC(=O)Cc2c(Cl)cccc2Cl)cc1S(=O)(=O)N(C)C was read as DAX1 inh-1 -1, DAX1 inh-2 -1, hcDAF12 agonist 11*, hgDAF12 agonist -2, ssDAF-12 act -1, LXRb hcDAF ctr 0 and hcDAF12 conf 2.
Screening CN(C)c1cccc(NC(=O)c2ccco2)c1 returned DAX1 inh-1 0, DAX1 inh-2 0, hcDAF12 agonist 6.7*, hgDAF12 agonist 0, ssDAF-12 act -1, LXRb hcDAF ctr 0 and hcDAF12 conf 5.
Screening Cc1cc(C)c(S(=O)(=O)NCCn2c(C)cc3ccccc32)c(C)c1 returned DAX1 inh-1 0, DAX1 inh-2 -1, hcDAF12 agonist 7.1*, hgDAF12 agonist 8, ssDAF-12 act 1, LXRb hcDAF ctr 0 and hcDAF12 conf 0.
